In the supplement of paper PMC6411743:
± gives the standard deviation of the averaged measurements. The full data set covers some 6,500 targets. This sample favours those with the largest changes.

Compound: Nc1ncnc2c1ncn2[C@@H]1O[C@H](COP(=O)(O)OP(=O)(O)OP(=O)(O)O)[C@@H](O)[C@H]1O [adenosine triphosphate]
Assay: NP40-soluble protein abundance relative to vehicle (solubility fold change) (ratio); higher = more soluble protein in presence of ATP
Outline: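 Data come from three independent experiments in which Dounce-homogenised Jurkat crude lysate was treated at eight concentrations from 0.1 to 10 mM. Treatment ran 10 min at room temperature and then 3 min at 37 °C, after which 0.8% NP40 and benzonase were added for 60 min at 4 °C before ultracentrifugation. The supernatant underwent TMT labelling and LC-MS/MS, and vsn-normalised intensities were expressed as fold change against the detergent-processed vehicle in each replicate.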

Sequence of UniProt Q8IZ81 (Q8IZ81 whole entry, one chain of several): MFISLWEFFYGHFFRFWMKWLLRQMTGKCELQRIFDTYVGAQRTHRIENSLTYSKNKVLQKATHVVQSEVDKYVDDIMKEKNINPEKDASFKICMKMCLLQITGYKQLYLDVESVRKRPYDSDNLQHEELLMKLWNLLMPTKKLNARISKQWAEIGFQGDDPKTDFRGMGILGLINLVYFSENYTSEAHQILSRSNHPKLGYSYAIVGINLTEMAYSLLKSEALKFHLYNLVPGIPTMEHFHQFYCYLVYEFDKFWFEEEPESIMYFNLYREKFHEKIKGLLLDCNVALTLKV
Sequence of UniProt Q8IUD2 (Q8IUD2 whole entry, one chain of several): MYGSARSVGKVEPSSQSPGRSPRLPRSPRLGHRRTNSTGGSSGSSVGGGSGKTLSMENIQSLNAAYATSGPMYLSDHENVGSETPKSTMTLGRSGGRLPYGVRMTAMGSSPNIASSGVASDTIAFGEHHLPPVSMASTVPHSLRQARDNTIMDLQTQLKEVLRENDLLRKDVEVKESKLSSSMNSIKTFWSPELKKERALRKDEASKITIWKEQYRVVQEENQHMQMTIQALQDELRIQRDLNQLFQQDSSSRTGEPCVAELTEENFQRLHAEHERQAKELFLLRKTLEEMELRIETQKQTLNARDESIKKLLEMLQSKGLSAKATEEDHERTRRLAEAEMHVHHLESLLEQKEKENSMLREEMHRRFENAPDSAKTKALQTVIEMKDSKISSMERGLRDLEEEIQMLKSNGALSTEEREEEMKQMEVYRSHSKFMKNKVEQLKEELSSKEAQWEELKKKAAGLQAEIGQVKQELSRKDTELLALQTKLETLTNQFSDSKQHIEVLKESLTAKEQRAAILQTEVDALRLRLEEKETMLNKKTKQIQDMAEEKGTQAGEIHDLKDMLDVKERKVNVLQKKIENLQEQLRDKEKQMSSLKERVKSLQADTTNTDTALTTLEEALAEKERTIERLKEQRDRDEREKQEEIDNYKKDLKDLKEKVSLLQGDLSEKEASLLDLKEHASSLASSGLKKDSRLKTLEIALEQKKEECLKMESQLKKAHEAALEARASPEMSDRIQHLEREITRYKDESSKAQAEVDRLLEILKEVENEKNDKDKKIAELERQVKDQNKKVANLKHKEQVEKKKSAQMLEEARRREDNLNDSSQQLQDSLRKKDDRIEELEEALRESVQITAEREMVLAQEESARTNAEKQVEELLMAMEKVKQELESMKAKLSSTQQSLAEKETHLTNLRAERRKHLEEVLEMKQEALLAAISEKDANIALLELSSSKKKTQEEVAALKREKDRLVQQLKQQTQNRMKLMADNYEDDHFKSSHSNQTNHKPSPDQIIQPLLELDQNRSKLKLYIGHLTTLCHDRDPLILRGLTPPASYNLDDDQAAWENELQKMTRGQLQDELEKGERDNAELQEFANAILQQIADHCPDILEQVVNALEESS
Sequence of UniProt Q14498 (Q14498 whole entry): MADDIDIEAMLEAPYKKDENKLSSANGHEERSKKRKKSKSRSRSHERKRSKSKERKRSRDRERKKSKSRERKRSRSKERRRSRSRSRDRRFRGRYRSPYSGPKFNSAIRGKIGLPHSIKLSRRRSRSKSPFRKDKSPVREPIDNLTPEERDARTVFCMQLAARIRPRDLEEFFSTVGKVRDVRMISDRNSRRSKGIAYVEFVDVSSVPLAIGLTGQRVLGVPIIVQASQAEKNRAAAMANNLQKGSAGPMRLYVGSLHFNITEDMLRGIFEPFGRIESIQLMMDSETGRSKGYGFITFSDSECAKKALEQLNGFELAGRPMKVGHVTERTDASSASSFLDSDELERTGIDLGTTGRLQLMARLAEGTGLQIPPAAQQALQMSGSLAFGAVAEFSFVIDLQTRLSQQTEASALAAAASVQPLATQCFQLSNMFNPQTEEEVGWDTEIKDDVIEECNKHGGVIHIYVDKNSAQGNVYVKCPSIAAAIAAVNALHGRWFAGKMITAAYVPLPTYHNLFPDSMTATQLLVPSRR
Sequence of UniProt Q14011 (Q14011 whole entry): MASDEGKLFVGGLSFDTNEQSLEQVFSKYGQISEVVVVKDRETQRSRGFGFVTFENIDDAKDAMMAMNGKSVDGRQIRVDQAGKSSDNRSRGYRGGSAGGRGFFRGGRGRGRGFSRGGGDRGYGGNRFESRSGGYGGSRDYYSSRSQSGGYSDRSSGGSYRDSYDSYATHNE
Sequence of UniProt Q8NB78 (Q8NB78 whole entry): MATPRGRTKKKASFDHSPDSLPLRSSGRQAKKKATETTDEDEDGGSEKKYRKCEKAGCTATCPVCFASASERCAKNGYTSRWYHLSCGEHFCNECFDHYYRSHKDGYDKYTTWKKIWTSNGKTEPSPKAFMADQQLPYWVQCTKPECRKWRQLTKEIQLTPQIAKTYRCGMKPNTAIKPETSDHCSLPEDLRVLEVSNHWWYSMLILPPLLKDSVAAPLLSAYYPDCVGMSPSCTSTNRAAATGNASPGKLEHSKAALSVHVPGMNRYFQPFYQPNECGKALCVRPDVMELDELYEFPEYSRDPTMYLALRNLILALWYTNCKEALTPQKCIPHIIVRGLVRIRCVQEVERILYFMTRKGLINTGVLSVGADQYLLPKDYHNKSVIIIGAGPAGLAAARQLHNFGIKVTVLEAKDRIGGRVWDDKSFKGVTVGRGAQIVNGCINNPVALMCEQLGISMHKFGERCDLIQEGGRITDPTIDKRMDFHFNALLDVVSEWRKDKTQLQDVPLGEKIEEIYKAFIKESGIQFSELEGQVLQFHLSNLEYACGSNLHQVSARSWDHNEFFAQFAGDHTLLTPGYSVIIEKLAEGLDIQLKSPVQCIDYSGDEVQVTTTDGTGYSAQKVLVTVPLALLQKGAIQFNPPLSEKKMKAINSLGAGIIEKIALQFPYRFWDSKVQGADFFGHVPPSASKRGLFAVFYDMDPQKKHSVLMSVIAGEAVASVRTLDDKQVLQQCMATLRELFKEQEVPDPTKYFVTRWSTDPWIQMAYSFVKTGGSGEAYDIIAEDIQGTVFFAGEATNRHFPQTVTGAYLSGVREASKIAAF
Sequence of UniProt Q8NCA5 (Q8NCA5 whole entry): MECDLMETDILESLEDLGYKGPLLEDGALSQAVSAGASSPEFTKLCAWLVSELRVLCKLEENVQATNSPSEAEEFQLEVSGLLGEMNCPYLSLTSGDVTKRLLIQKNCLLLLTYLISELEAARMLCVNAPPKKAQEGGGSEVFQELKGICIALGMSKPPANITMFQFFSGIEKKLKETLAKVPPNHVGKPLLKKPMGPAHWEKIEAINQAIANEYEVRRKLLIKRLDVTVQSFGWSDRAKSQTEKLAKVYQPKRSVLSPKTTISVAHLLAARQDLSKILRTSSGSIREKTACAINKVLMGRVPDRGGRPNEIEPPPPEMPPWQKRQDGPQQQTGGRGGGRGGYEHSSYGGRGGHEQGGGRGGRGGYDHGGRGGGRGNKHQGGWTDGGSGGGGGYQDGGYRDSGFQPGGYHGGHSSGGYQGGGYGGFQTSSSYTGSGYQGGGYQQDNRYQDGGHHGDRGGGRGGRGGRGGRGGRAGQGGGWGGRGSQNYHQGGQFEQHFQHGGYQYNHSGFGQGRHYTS
Sequence of UniProt Q15036 (Q15036 whole entry): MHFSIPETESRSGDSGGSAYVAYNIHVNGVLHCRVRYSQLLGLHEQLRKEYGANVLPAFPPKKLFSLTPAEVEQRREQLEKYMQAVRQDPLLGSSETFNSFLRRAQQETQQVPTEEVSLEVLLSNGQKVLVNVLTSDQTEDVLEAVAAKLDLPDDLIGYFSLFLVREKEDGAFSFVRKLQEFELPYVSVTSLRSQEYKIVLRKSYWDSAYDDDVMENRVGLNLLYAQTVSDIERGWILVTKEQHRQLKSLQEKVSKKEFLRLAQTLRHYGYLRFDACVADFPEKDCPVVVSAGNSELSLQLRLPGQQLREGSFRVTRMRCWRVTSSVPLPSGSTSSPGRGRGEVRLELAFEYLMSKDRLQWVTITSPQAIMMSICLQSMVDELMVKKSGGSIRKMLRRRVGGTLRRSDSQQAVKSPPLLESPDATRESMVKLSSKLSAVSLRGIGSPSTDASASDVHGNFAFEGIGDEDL
Sequence of UniProt Q13247 (Q13247 whole entry, looked up): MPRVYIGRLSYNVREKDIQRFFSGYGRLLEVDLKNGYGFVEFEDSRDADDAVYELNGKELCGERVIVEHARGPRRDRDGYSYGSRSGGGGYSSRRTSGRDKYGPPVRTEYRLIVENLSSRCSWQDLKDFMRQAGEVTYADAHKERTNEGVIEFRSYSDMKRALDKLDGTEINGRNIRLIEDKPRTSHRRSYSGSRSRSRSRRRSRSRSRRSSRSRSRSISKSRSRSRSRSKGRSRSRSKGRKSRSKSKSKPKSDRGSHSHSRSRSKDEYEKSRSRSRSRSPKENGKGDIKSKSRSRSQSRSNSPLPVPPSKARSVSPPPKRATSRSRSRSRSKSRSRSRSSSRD
Sequence of UniProt Q32P28 (Q32P28 whole entry): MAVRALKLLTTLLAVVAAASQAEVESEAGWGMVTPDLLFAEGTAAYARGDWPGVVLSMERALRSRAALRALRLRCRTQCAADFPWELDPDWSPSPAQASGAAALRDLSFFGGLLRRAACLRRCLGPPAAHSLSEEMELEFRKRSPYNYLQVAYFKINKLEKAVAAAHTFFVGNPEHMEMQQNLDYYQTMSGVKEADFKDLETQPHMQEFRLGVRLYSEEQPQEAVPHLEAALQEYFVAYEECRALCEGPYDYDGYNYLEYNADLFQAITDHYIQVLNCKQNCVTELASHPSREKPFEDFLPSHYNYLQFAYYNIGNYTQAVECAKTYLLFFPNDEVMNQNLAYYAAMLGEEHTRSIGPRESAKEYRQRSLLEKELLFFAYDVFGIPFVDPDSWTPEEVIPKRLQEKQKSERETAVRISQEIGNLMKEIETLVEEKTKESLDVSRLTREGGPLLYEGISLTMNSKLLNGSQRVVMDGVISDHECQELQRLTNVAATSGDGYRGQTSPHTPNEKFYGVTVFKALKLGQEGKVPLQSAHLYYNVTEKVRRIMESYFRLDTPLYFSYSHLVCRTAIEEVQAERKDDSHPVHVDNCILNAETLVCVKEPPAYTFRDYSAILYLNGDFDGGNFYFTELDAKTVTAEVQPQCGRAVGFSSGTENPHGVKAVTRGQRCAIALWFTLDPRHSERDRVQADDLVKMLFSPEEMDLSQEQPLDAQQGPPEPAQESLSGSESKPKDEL

Target	NP40-soluble protein abundance (concentration: 1mM)	NP40-soluble protein abundance (concentration: 2mM)	NP40-soluble protein abundance (concentration: 4mM)	NP40-soluble protein abundance (concentration: 6mM)	NP40-soluble protein abundance (concentration: 8mM)	NP40-soluble protein abundance (concentration: 10mM)
ZC3H12A (UniProt Q5D1E8)	0.982 ± 0.088	1.05 ± 0.089	0.988 ± 0.11	1.02 ± 0.085	1.02 ± 0.084	0.943 ± 0.11
SNIP1 (UniProt Q8TAD8)	1.18 ± 0.044	1.22 ± 0.055	1.44 ± 0.085	1.57 ± 0.098	1.67 ± 0.11	1.8 ± 0.1
UniProt Q7Z5K2|Q7Z5K2-3	1.02 ± 0.011	0.995 ± 0.018	0.993 ± 0.011	1.01 ± 0.026	1.014 ± 0.0065	0.987 ± 0.029
YRDC (UniProt Q86U90)	0.928 ± 0.045	0.959 ± 0.05	0.93 ± 0.028	0.885 ± 0.043	0.896 ± 0.01	0.932 ± 0.017
UniProt Q86UY6	1.39 ± 0.18	1.46 ± 0.14	1.56 ± 0.21	1.66 ± 0.26	1.69 ± 0.21	1.69 ± 0.15
UniProt Q14643|Q14643-2|Q14643-5	1.05 ± 0.071	0.999 ± 0.065	1 ± 0.041	0.961 ± 0.07	1.02 ± 0.027	0.995 ± 0.045
LARP1 (UniProt Q6PKG0)	0.939 ± 0.062	0.988 ± 0.065	1.06 ± 0.059	1.2 ± 0.069	1.22 ± 0.043	1.33 ± 0.065
UniProt Q53HC0|Q53HC0-2	0.993 ± 0.083	0.918 ± 0.031	0.939 ± 0.082	0.993 ± 0.21	0.966 ± 0.092	0.922 ± 0.084
UniProt Q8NG08|F5H1I4	1.05 ± 0.18	1.06 ± 0.12	1.09 ± 0.16	0.955 ± 0.13	0.984 ± 0.066	1.01 ± 0.1
UniProt Q8IUD2|X6RLX0	0.979 ± 0.037	0.985 ± 0.025	0.997 ± 0.025	1.01 ± 0.014	0.988 ± 0.027	0.997 ± 0.025
UniProt Q15036|Q15036-2	0.88 ± 0.17	0.835 ± 0.14	0.853 ± 0.15	0.808 ± 0.18	0.808 ± 0.12	0.849 ± 0.16
CUL4A (UniProt Q13619)	0.99 ± 0.13	0.955 ± 0.08	0.918 ± 0.08	0.89 ± 0.098	0.963 ± 0.047	0.94 ± 0.047
UniProt Q13057|Q13057-2	1.01 ± 0.061	1.02 ± 0.072	1.02 ± 0.086	0.962 ± 0.094	1.04 ± 0.095	1.02 ± 0.075
UniProt Q14498|Q14498-2	1.59 ± 0.14	1.72 ± 0.12	1.84 ± 0.12	1.93 ± 0.13	1.98 ± 0.15	2.02 ± 0.2
UniProt Q32P28|Q32P28-3|Q32P28-4	1.13 ± 0.023	1.15 ± 0.025	1.2 ± 0.077	1.19 ± 0.043	1.22 ± 0.051	1.198 ± 0.0094
UniProt Q13111|K7EPA1	0.987 ± 0.059	0.988 ± 0.028	0.97 ± 0.035	1.03 ± 0.031	0.977 ± 0.036	1.01 ± 0.036
UniProt Q8TDY2|Q8TDY2-2	1.04 ± 0.056	1.02 ± 0.044	1.03 ± 0.038	1.04 ± 0.042	1.01 ± 0.041	1.04 ± 0.038
CIRBP (UniProt Q14011)	0.999 ± 0.062	1.02 ± 0.029	1.04 ± 0.033	1.1 ± 0.061	1.09 ± 0.051	1.1 ± 0.025
EFTUD2 (UniProt Q15029)	1.12 ± 0.04	1.16 ± 0.047	1.21 ± 0.047	1.26 ± 0.075	1.41 ± 0.056	1.42 ± 0.12
TBC1D25 (UniProt Q3MII6)	0.982 ± 0.059	1.04 ± 0.11	1.05 ± 0.16	0.962 ± 0.095	1.01 ± 0.14	1 ± 0.15
UBE2V2 (UniProt Q15819)	0.932 ± 0.018	0.904 ± 0.027	0.9 ± 0.045	0.922 ± 0.032	0.885 ± 0.035	0.853 ± 0.028
UniProt Q8TEB1|Q8TEB1-2	0.948 ± 0.093	0.977 ± 0.06	0.961 ± 0.079	0.956 ± 0.054	0.942 ± 0.066	0.918 ± 0.078
UniProt Q8NB78	1.11 ± 0.064	1.09 ± 0.025	1.11 ± 0.08	0.998 ± 0.08	1.11 ± 0.035	1.09 ± 0.025
C6ORF134 (UniProt Q5SQI0)	0.975 ± 0.073	0.98 ± 0.089	0.981 ± 0.064	0.999 ± 0.09	0.983 ± 0.029	0.998 ± 0.04
DHX9 (UniProt Q08211)	1.24 ± 0.071	1.29 ± 0.043	1.49 ± 0.03	1.55 ± 0.024	1.88 ± 0.091	1.95 ± 0.15

Target	NP40-soluble protein abundance (concentration: 1mM)	NP40-soluble protein abundance (concentration: 2mM)	NP40-soluble protein abundance (concentration: 4mM)	NP40-soluble protein abundance (concentration: 6mM)	NP40-soluble protein abundance (concentration: 8mM)	NP40-soluble protein abundance (concentration: 10mM)
UniProt Q8IY17|Q8IY17-3|Q8IY17-4|Q8IY17-2	1.05 ± 0.056	1.05 ± 0.033	1.028 ± 0.0096	1.01 ± 0.051	1.04 ± 0.04	1.06 ± 0.036
FADD (UniProt Q13158)	1.1 ± 0.14	1.05 ± 0.05	1.06 ± 0.11	1.05 ± 0.046	1.06 ± 0.13	0.969 ± 0.11
UniProt Q13247|Q13247-3	1.84 ± 0.25	1.98 ± 0.19	2 ± 0.21	2.28 ± 0.23	2.17 ± 0.17	2.15 ± 0.25
UniProt Q86X95	0.964 ± 0.013	0.935 ± 0.061	0.9643 ± 0.008	0.949 ± 0.026	0.935 ± 0.0096	0.913 ± 0.02
UniProt Q8N3X1|Q8N3X1-2	1.01 ± 0.026	1.11 ± 0.013	1.29 ± 0.042	1.57 ± 0.027	1.72 ± 0.08	1.9 ± 0.082
Q5VVD7|Q8IWE5 (UniProt Q8IWE5)	0.929 ± 0.047	0.998 ± 0.048	0.932 ± 0.04	0.953 ± 0.036	0.95 ± 0.04	0.955 ± 0.03
UniProt Q14155-1	1 ± 0.011	0.9849 ± 0.0056	0.97 ± 0.013	1.02 ± 0.05	0.976 ± 0.024	0.962 ± 0.034
UniProt Q16611|Q16611-2	1.01 ± 0.036	0.985 ± 0.023	1.02 ± 0.09	1.05 ± 0.045	0.997 ± 0.077	0.993 ± 0.087
UniProt Q8N137|Q8N137-2|Q8N137-3|Q8N137-4|Q8N137-5	0.92 ± 0.024	1.032 ± 0.006	1.15 ± 0.056	0.983 ± 0.054	0.945 ± 0.026	0.947 ± 0.2
UniProt Q7L4P6|Q7L4P6-2	0.995 ± 0.085	1.12 ± 0.2	1.23 ± 0.3	1.2 ± 0.21	1.02 ± 0.096	1.12 ± 0.14
UniProt Q14289|Q14289-2|H0YB74	1.03 ± 0.04	1.04 ± 0.042	1.02 ± 0.04	0.981 ± 0.06	1.01 ± 0.04	1 ± 0.064
DCUN1D3 (UniProt Q8IWE4)	0.923 ± 0.038	0.949 ± 0.049	0.998 ± 0.035	0.92 ± 0.034	0.931 ± 0.039	0.866 ± 0.11
UniProt Q16630|Q16630-2	2.36 ± 0.24	2.68 ± 0.27	2.89 ± 0.3	3.09 ± 0.32	3.03 ± 0.2	3.05 ± 0.28
UniProt Q8IZ81|D6RBS5	1.01 ± 0.11	0.966 ± 0.089	0.958 ± 0.094	0.916 ± 0.12	0.967 ± 0.045	0.958 ± 0.057
UniProt Q5JUR7	1 ± 0.077	1.07 ± 0.12	1.04 ± 0.029	1.02 ± 0.13	1.05 ± 0.087	1.06 ± 0.062
UniProt Q8NCA5|Q8NCA5-2	1.01 ± 0.056	1.14 ± 0.15	1.18 ± 0.12	1.26 ± 0.14	1.41 ± 0.14	1.64 ± 0.23
BNIP1 (UniProt Q12981)	0.986 ± 0.051	0.983 ± 0.05	0.98 ± 0.07	1 ± 0.012	0.971 ± 0.049	0.932 ± 0.053
MDC1 (UniProt Q14676)	1.45 ± 0.11	1.57 ± 0.11	1.74 ± 0.13	1.89 ± 0.18	1.88 ± 0.13	1.99 ± 0.15
SMC5 (UniProt Q8IY18)	1.02 ± 0.026	1.02 ± 0.013	1.02 ± 0.02	1.04 ± 0.02	1.04 ± 0.016	1.04 ± 0.017
UniProt Q16181|Q16181-2	0.891 ± 0.15	0.979 ± 0.023	0.9086 ± 0.0056	0.963 ± 0.076	0.957 ± 0.026	0.911 ± 0.046
DDX51 (UniProt Q8N8A6)	1.25 ± 0.021	1.38 ± 0.085	1.65 ± 0.15	1.9 ± 0.22	2.05 ± 0.18	2.29 ± 0.27
UniProt Q15397	1.28 ± 0.054	1.39 ± 0.058	1.53 ± 0.073	1.6 ± 0.13	1.7 ± 0.042	1.96 ± 0.12
UniProt Q8N6N3|Q8N6N3-2	0.865 ± 0.1	0.81 ± 0.041	0.869 ± 0.13	0.822 ± 0.051	0.779 ± 0.12	0.817 ± 0.063
UniProt Q13137|Q13137-3|Q13137-4|Q13137-5|H0YBP4	0.962 ± 0.033	0.968 ± 0.032	0.9319 ± 0.0066	0.986 ± 0.03	0.941 ± 0.012	0.948 ± 0.026
